# Among all 310,000 compounds or so, about 14,000 (4.5%) showed an effect of 50% or more. The effect is printed as a negative number. The full list was thinned out, with strong results kept by preference.
# Biological target: human ether-à-go-go-related gene (hERG) potassium channel (human, UniProt Q12809)
# Assay: primary screen, population patch clamp on CHO cells stably expressing hERG; higher = less effect of the substance
# 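Also: peak tail current of the secondary pulse compared with the same well before compound.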
# Chain of human ether-à-go-go-related gene (hERG) potassium channel (Q12809 whole entry, looked up): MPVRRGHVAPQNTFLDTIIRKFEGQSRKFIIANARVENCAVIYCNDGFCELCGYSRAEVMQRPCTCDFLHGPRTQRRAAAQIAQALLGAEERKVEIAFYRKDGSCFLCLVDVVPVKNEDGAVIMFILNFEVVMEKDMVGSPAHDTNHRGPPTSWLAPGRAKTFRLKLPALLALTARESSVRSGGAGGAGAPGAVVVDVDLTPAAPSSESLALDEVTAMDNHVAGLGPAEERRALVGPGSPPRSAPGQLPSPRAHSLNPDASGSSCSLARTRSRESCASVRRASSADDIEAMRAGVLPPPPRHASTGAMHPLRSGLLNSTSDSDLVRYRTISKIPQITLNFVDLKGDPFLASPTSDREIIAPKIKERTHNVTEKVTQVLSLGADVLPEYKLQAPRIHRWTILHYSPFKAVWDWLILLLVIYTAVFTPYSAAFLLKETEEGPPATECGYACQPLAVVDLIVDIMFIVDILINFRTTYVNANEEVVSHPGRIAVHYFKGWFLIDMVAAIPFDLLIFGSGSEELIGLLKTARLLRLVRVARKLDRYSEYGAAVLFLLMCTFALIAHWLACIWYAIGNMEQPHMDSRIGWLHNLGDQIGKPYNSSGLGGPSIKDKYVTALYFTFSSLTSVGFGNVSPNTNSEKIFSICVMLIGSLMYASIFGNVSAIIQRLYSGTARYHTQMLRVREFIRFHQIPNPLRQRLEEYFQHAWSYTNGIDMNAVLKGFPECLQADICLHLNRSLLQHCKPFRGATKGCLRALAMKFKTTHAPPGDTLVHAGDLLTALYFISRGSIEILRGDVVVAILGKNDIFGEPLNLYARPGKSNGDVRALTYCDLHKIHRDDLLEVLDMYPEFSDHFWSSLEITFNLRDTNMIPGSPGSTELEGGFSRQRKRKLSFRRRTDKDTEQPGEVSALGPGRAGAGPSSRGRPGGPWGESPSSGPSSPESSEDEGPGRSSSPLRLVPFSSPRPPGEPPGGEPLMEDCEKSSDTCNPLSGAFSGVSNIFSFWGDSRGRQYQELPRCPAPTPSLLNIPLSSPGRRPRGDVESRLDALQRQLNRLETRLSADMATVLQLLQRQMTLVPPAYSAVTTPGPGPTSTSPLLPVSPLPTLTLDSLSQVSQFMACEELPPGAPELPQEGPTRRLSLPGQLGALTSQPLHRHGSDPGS
row,SMILES,"hERG current change (%, negative = inhibition) at 10uM"
1,Cc1ccc(S(=O)(=O)Nc2cc(C(=O)NCCN(C)C)ccc2N2CCCCC2)cc1,-36.8%
2,O=C(c1cc(-c2ccc(O)cc2)on1)N1CCN(c2ccc(F)cc2)CC1,-23.6%
3,CCn1c(SCC(=O)Nc2nonc2C)nnc1-c1ccoc1C,-1.18%
4,COc1cc([N+](=O)[O-])ccc1NC(=O)Nc1ccc2c(c1)OCCO2,25.3%
5,CCOC(=O)CCCNC(=O)CCNC(=O)c1ccc(OCC(C)C)cc1,3.61%
6,O=C(Nc1nc2ccccc2[nH]1)c1ccc(S(=O)(=O)N2CCOCC2)cc1,2.85%
7,CC(=O)n1cc([C@@H]2C=C(C(=O)N3CCOCC3)O[C@H](OCCCCO)C2)c2ccccc21,-51.6%
8,O=C(NCC(c1ccco1)N1CCN(c2ccccc2)CC1)c1ccc2c(c1)OCO2 (stereo not drawn),-5.86%
9,CCC(C)(C)n1nnnc1C(C(C)C)N1CCN(C)CC1.Cl (stereo not drawn),6.63%
10,O=C(N/N=C/c1cn(-c2ccccc2)nc1-c1cccnc1)c1ccccc1,-60.7%
11,COc1ccc(C(=O)N2CCC(n3c(C)nc4cc(F)ccc43)CC2)cc1,-73.4%
12,Cc1ccc(S(=O)(=O)c2cc3c(=O)n4cccc(C)c4nc3n(Cc3ccncc3)c2=N)cc1,-40.8%
13,COc1ccccc1OCC(O)Cn1c(=N)n(Cc2ccccc2)c2ccccc21.Cl (stereo not drawn),-71%
14,Cc1ccccc1CN1C[C@@H]2C[C@@H](c3cn[nH]c3-c3ccc(F)cc3)N3CCC[C@@]23C1=O,-52.2%
15,O=C(c1ccccc1)c1c2c(cc3sc4ccccc4[n+]13)-c1cccc3cccc-2c13.[Br-],-76.8%
16,COc1ccc(NC(=O)CN(C)C(=O)c2cn(-c3ccccc3)nc2-c2cccnc2)cc1,-24.2%
17,CC(=O)N1CCc2cc(S(=O)(=O)NC(Cc3ccccc3)C(=O)NCCN3CCCCC3C)ccc21 (stereo not drawn),5.72%
18,CN(C)CCn1c(=S)[nH]c2ccc(Cl)cc2c1=O,-21.7%
19,CC(=O)c1c(C)[nH]c(C(=O)OCc2ccccc2)c1C,-3.71%
20,Cc1ccc(Nc2nc(CSc3nnnn3-c3ccccc3)cs2)cc1,14.7%
21,Cc1cc(C)n(-c2nc(C(=O)O)cs2)n1,17.7%
22,Cc1occc1C(=O)NC1CCCN(Cc2ccc(CC(C)C)cc2)C1 (stereo not drawn),-38%

row,SMILES,"hERG current change (%, negative = inhibition) at 10uM"
1,Cc1cc(C)nc(N2CCC(C(=O)NC3CCCc4ccccc43)CC2)n1 (stereo not drawn),17.6%
2,Cc1cc2oc(=O)cc(C)c2cc1NC(=O)CCC(=O)O,7.75%
3,O=C(O)CC1S/C(=N\N=C2CCCCCC2)N(c2ccccc2)C1=O (stereo not drawn),9.08%
4,Cc1nn(C)c(C)c1CNC(=O)Nc1ccc2c(c1)OCO2,12%
5,OCCNc1nc2nonc2nc1NCCO,11%
6,Cc1cc(-c2nnc3n2N=C(c2ccc(-c4ccccc4)cc2)CS3)n[nH]1,-15.7%
7,Fc1ccc2[nH]c3c(N4CCN(C5CCCCC5)CC4)ncnc3c2c1,-46.7%
8,Cc1cccc(Nc2nc(N)nc(CC(=O)CSc3ccc(Cl)cc3)n2)c1,4.27%
9,Cc1ccc(CN(C)Cc2cc(=O)oc3cc(C)c(Cl)cc23)cc1,14.9%
10,O=C(C1CCCN(Cc2ccc(Cl)cc2)C1)N1CCCCC1.O=C(O)C(=O)O (stereo not drawn),-14.9%
11,COc1ccc(-n2c(NN)nc3sc4c(c3c2=O)CCCC4)cc1,-47.4%
12,O=C(Nc1cccnc1)c1cc(S(=O)(=O)N2CCOCC2)ccc1Br,-35.8%
13,CCSc1nnc(NC(=O)CSc2nccn2-c2cc(C)cc(C)c2)s1,-2.92%
14,O=C(Nc1ccc2oc(-c3ccccc3Cl)nc2c1)c1cncc(Br)c1,-8.01%
15,COc1ccc(C2=Nn3c(nnc3-c3ccncc3)SC2)cc1,-41.1%
16,O=S(=O)(c1ccc(N2CCCCCC2)nc1)N1CCCC1,17.2%
17,Cc1ccc2nc(SCC(=O)N3CCN(c4ccccc4)CC3)[nH]c2c1,1.42%
18,Cc1ccc(O)c(N=NC2=C(O)CC(C)(C)CC2=O)c1,3.16%
19,Cn1c(=O)cc(OCC(=O)NCCCN2CCN(Cc3ccccc3)CC2)c2ccccc21,-17.8%
20,Cn1ncc(C(=O)Nc2ccc(OC(F)(F)F)cc2)c1-n1cccc1,-81.3%
21,CCOc1cc(C2NN=C(c3ccc(C)cc3)S2)ccc1O (stereo not drawn),9.67%
22,CC(C)C(c1nnnn1Cc1ccc(F)cc1)N1CCN(C2CCCC2)CC1 (stereo not drawn),-38.2%

row,SMILES,"hERG current change (%, negative = inhibition) at 10uM"
1,Cl.O=S(=O)(c1cccs1)N1CCN(C/C=C/c2ccccc2)CC1,-49.3%
2,CCC(C)NCCOCCOc1ccc(Br)cc1.O=C(O)C(=O)O (stereo not drawn),-18.1%
3,Cl.N[C@@H](Cc1c[nH]c2ccccc12)c1nnc(SCc2c(F)cccc2Cl)o1,1.99%
4,O=Nc1ccc(NOC(=O)c2ccccc2Br)cc1,3.45%
5,Clc1ccc(OCCn2c(-c3ccco3)nc3ccccc32)cc1,-26.7%
6,COc1cc(OC)cc(-c2oc(=O)c3cc(OC)c(OC)cc3c2/C=C/c2ccc(F)cc2)c1,4.91%
7,O=[N+]([O-])c1ccc(N2CCN(S(=O)(=O)c3ccccc3[N+](=O)[O-])CC2)cc1NCc1cccnc1,-8.91%
8,CSc1nc(N2CCOCC2)c2c3c(sc2n1)CCCC3,-2.32%
9,S=C(Nc1ccccc1)NC1CCN(Cc2ccccc2)CC1,-39.6%
10,COc1ccc(-c2nnc(SCC#N)o2)cc1,11.3%
11,CCCC(=O)Nc1sc2c(c1C#N)CCCC2,4.29%
12,Clc1ccc(-n2ncc3c(NCCCn4ccnc4)ncnc32)cc1,-26.1%
13,FC(F)(F)c1cnc(Oc2ccccc2-c2nnc(-c3ccc(Cl)cc3)o2)c(Cl)c1,-1.52%
14,Cc1cc(C)cc(C(=O)NC(CC(N)=O)c2ccc(N3CCC(Br)CC3)c([N+](=O)[O-])c2)c1 (stereo not drawn),-16.1%
15,COc1ccc(-c2onc(C)c2C)cc1S(=O)(=O)NCCc1ccco1,-41.8%
16,Cc1ccc(-n2c(-c3ccccc3)c[n+]3c2CCC3)cc1.[Br-],-50.7%
17,N#C/C(=N\Nc1ccc(Br)cc1)C(=N)N1CCOCC1,-68.9%
18,O=C(Nc1ccc2c(c1)OCO2)C1CC1(Cl)Cl (stereo not drawn),3.77%
19,O=C(NCc1ccccn1)c1cccc(NS(=O)(=O)c2ccc(Br)cc2)c1,-19.8%
20,CCCNC(=O)CSc1nccn1Cc1ccco1,0.203%
21,Cc1ccc(C2(C)NC(=O)N(CC(=O)NCc3ccccc3Cl)C2=O)cc1 (stereo not drawn),9.54%
22,Cc1c(C=O)cnn1CCC(=O)O,4.76%

row,SMILES,"hERG current change (%, negative = inhibition) at 10uM"
1,CC(C)(C)C(=O)CNS(=O)(=O)c1ccc(S(=O)(=O)NC2CC2)cc1,12.3%
2,CC(C)N1CCC(N2CCN(CCCn3cccn3)CC2CCO)CC1 (stereo not drawn),-28%
3,N#Cc1ccc(N2CCOCC2)nc1,-0.729%
4,Cc1c(CCOC(=O)CC23CC4CC(CC(C)(C4)C2)C3)sc[n+]1CC(=O)c1ccccc1.[Br-],-56.8%
5,CCOc1ccccc1OCCCOc1ccc(C)cc1Br,7.97%
6,O=S(=O)(Nc1cccc(-n2cnnn2)c1)c1cccc(Cl)c1,16.2%
7,NS(=O)(=O)c1cccc(NC(=O)c2cccnc2Oc2ccccc2)c1,12.7%
8,CN(Cc1ccccc1)C(=O)CSc1nc2ccccc2c(=O)n1Cc1ccco1,-3.56%
9,Cn1c(=O)[nH]c(=O)c2c1nc(Br)n2CCCSc1nc2ccccc2o1,-66.8%
10,Cl.O=C(NCCCn1ccnc1)c1ccc(S(=O)(=O)N2CCCCCC2)cc1,-7.07%
11,Cc1cccc(-c2cc3nc(C)cc(NCCCN(C)C)n3n2)c1,-38.1%
12,Cl.Nc1nonc1C(=O)NCCNCc1ccccc1OCc1ccccc1F,-60.5%
13,Cc1cc(Nc2cccc(C(F)(F)F)c2)n2nc(C)nc2n1,-51.8%
14,COc1ccc(C(=O)NCc2ccc3c(c2)OCO3)cc1S(=O)(=O)N(C)Cc1ccccc1,-12.3%
15,Cc1cc(C(=O)NC2CCCc3ccccc32)ccc1[N+](=O)[O-] (stereo not drawn),9.18%
16,CCOc1ccccc1C1CC(c2ccccc2)Nc2nc(N)nn21.Cl (stereo not drawn),-11.9%
17,Cn1cc2cccc([N+](=O)[O-])c2n1,2.69%
18,O=C(NCC(c1ccco1)N1CCCCC1)c1ccc(NS(=O)(=O)c2ccc(F)cc2)cc1 (stereo not drawn),-13%
19,COc1ccc(CC2(CO)CCN(C/C=C/c3ccccc3OC)CC2)cc1,-72.8%
20,O=C(c1ccco1)N1CCN(C(c2ccccc2F)c2nnnn2Cc2cccs2)CC1 (stereo not drawn),-51%
21,CSc1ccc(CCNC(=O)C2CCCN(c3ncnc4c3nc3n4CCCCC3)C2)cc1 (stereo not drawn),-61.8%
